This is part of a sample that, as a whole, favours compounds with a hit. Of some 83,000 tested, about 20% had one in any assay.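 The test compound was applied at a single concentration to cells in 96-well plates for 48 hours, and percent growth was recorded.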 Values without a mark were called inactive. Calls of active or inactive are those of the source. The calls were made as follows: active = growth percent below 10; inactive = the rest.
What was measured:
Assay in all cases: NCI-60 one-dose screen, 48 h (100 = growth as untreated, 0 = no growth, -100 = all killed)
[1] = system: NCI-H23 lung; conditions: 10 µM unless noted
[2] = system: NCI-H226 lung; conditions: 10 µM unless noted
[3] = system: NCI-H322M lung; conditions: 10 µM unless noted
[4] = system: NCI-H460 lung; conditions: 10 µM unless noted
[5] = system: HOP-92 NSCLC; conditions: 10 µM
[6] = system: NCI-H522 lung; conditions: 10 µM
[7] = system: A549/ATCC NSCLC; conditions: 10 µM unless noted
[8] = system: 786-0 renal; conditions: 10 µM unless noted
[9] = system: COLO 205 colon; conditions: 10 µM unless noted

SMILES | growth [1] | growth [2] | growth [3] | growth [4] | growth [5] | growth [6] | growth [7] | growth [8] | growth [9]
CCOC(=O)CSSCC(=O)OCC | 112% | 123% | 106% | 108% | 103% | 99.7% | 98.7% | 106% | 113%
O=C1C(=O)c2ccccc2C(O)=C1CCCc1ccc(Oc2ccccc2)cc1 | 75% | 46.5% | 62.2% | 32.7% | 54.5% | 57.9% | 82.2% | 37.5% | 111%
CCNc1nnc(COc2ccc(CNC(=O)CCCC/C=C/C(C)C)cc2OC)o1 | 93.7% | 101% | 107% | 103% | 98.3% | 83.7% | 97% | 95.5% | 110%
c1ccc(Nc2ccccn2)cc1 | 103% | 130% | 106% | 115% | 97.9% | 91.7% | 98.9% | 95.1% | 99.8%
CC(=O)OC1/C=C\CC/C=C\C1 (centres undefined) | 121% | 102% | 102% | 102% | 92.8% | 102% | 100% | 102% | 121%
Oc1ccccc1\C=N/N=C/C=C/c1ccccc1 | 92.7% | 103% | 98.6% | 99% | 103% | 87.4% | 105% | 111% | 108%
COc1ccc(C2C3(C#N)C(N)=NC(=C(C#N)C#N)C23C#N)cc1OC (centres undefined) | 104% | 109% | 111% | 119% | 76.8% | 107% | 107% | 99.5% | 123%
CC(=O)c1cc(Nc2cc(C)nc(N)n2)cc(C(C)=O)c1 | 83.2% | 101% | 107% | 104% | 71.9% | 99.8% | 116% | 95.3% | 117%
C/C(=N\Nc1cccc(Cl)n1)c1ccccn1 | 16.8% | -3.86% (active) | 23.7% | 5.39% (active) | 40.5% | 24.6% | 9.19% (active) | 8.33% (active) | 10.6%
CCCCCCCCC/C(=N\NC(=O)c1ccncc1)c1ccc(O)c(O)c1O | 21.8% | 34.4% | 36.1% | 4.14% (active) | 46.6% | 36% | 13.5% | 11.1% | 27.6%
Cc1nc2c(nnn2-c2ccccc2)c2nc(-c3ccc(Cl)cc3)oc(=O)c12 | 116% | 92.8% | 103% | 115% | 117% | 99.7% | 111% | 105% | 120%
COc1ccc(Cn2cc3c(c2-c2ccc(OC)cc2)CCc2cnoc2-3)cc1 | 6.98% (active) | 9.5% (active) | 43.5% | 0.836% (active) | 55.2% | 11.1% | 22% | 30.3% | -32.4% (active)
COC1NC(Cl)=C(C#N)C(C#N)(C#N)C1(C)C (centres undefined) | 108% | 108% | 121% | 114% | 97.2% | 104% | 109% | 87.2% | 124%
CC1(c2ccc(Br)cc2)NC(=O)NC1=O (centres undefined) | 105% | 110% | 103% | 104% | 89.6% | 102% | 93.3% | 96% | 113%
CNCCCNCCCCNCCCN1C(=O)c2ccc3c4c(ccc(c24)C1=O)C(=O)N(CCCNCc1ccccc1OC)C3=O | 24.9% | 35.7% | 22.8% | 13.5% | 69% | 31.3% | 21.6% | 38.6% | 10.8%
CCC(CCCN1C(=O)c2ccccc2C1=O)Nc1cc(OC)cc2c(C)ccnc12 (centres undefined) | 117% | 88.2% | 104% | 114% | 72.4% | 91.8% | 103% | 95.9% | 104%
CCc1c(C)c2ccc(OCC(=O)N=Nc3c(O)[nH]c4ccccc34)c(C)c2oc1=O | 5.58% (active) | 12.4% | -14.2% (active) | -46.7% (active) | 29.7% | -9.85% (active) | 30.2% | -22.9% (active) | 31.4%
CC(=O)Nc1ccc(CC#N)cc1Br | 110% | 96.4% | 105% | 101% | 94% | 92.9% | 103% | 101% | 109%
COC(=O)c1ccc2[nH]c(O)c(C(=Nc3ccc(N(C)C(=O)CN4CCN(C)CC4)cc3)c3ccc(CCO)cc3)c2c1 | 57.1% | 57% | 66.5% | 74.6% | 66.6% | 33.3% | 95.4% | 44.2% | 18.1%
COC(=O)c1ccc2[nH]c(O)c(C(=Nc3ccc(N(C)C(=O)CN4CCN(C)CC4)cc3)c3ccc4c(c3)OCO4)c2c1 | 5.66% (active) | 23.3% | 21% | 8.35% (active) | 36.9% | 2.17% (active) | 5.98% (active) | 14.4% | -54.4% (active)
Nc1cc(N)c2nc(-c3ccccc3)c(NCCc3ccc(Cl)c(Cl)c3)nc2c1 | -63.9% (active) | -76.2% (active) | -91.7% (active) | -10.9% (active) | -78.5% (active) | -72.1% (active) | -62.8% (active) | -97.9% (active) | -62.4% (active)
C[C@H]1C[C@@H](n2cnc3c(N)nccc32)[C@H](O)[C@@H]1O | 128% | 105% | 110% | 80.8% | 83.3% | 151% | 98.6% | 95.6% | 109%
C#CCCCCCCC[C@@H]1OC(=O)[C@H]([C@@H](C)CC)NC(=O)[C@H]([C@@H](C)CC)NC(=O)CC(=O)[C@@H]1C | 99.8% | 89% | 99.6% | 103% | 78.1% | 92.5% | 105% | 101% | 112%
COc1ccc(CN2C(=O)/C(=C\C(=O)c3ccc(OCCN4CCCCC4)cc3)c3ccccc32)cc1 | 74.5% | 89.6% | 91.4% | 94.7% | 39% | 26% | 96.4% | 37.4% | 76.7%
CCn1cc(C(=O)O)c(=O)c2cc(F)c(N3CCN(S(=O)(=O)c4ccc(Cl)cc4)CC3)cc21 | -7.07% (active) | 60.1% | 45.9% | 5.92% (active) | -4.17% (active) | 8.39% (active) | 14.6% | 23.7% | 12.1%
COc1cc2c(/C=C3\C(=O)Nc4ccc(Br)cc43)c(Cl)n(C)c2cc1C | 20.6% | 45.1% | 17.2% | 8.86% (active) | -4.95% (active) | -3.92% (active) | 24% | -17.3% (active) | 6.03% (active)
O=C(O)CC1Cc2ccccc2C1C(=O)O (centres undefined) | 93.5% | 102% | 113% | 106% | 108% | 95.9% | 103% | 105% | 114%
Cc1nc(NC(=O)NC2CCCCC2)sc1C(=O)NN | 101% | 103% | 101% | 112% | -17.1% (active) | 0.452% (active) | 102% | 113% | 119%
CCCCn1c(Cc2ccc(OC)cc2)nc2cc(OC)c(OC)cc2c1=O | 62.1% | 68.1% | 101% | 99.2% | 61.9% | 87% | 19.7% | – | 107%
COc1ccc2c(c1)/C(=C/c1c(-c3cc(OC)c(OC)c(OC)c3)nc3sccn13)C(=O)N2 | 99.1% | 97% | 92.3% | 108% | 31.7% | 86.5% | 110% | 95.7% | 107%
